# PubChem BioAssay (NCATS)
# Values joined by “and” are separate entries in the source; they are usually repeats but may differ in a detail not shown here. Equal entries are not always repeated. Results filed as inconclusive are left out. More than one record can exist for a structure, and the calls need not agree. Active and inactive are the calls of the source. Unless noted, calls come from the whole dose curve; as a rule, active = well fitted curve in the direction sought with a large enough effect; inconclusive = small, poorly fitted or top-dose-only effect, or another doubt; inactive = no such curve, though single readings can be large or run the other way.
# Assay: qHTS Assay for Identifying Gametocytocidal Compounds (AID 743244); note: potency is the fitted concentration of half-maximal effect;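 for max response: % is set by controls: 0 for no effect and ±100 for the full control effect; actives lower the fluorescent signal which means gametocytes are killed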
# Details: P. falciparum 3D7 stage III-V gametocytes, alamarBlue, 72 h; max response: stronger effect = lower value
# How it was run: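 Compounds are pinned into medium, gametocytes (stage III–V, 3D7, 20,000 cells/well) added, and plates held 72 h at 37 °C in 5% CO2. AlamarBlue follows for 24 h before fluorescence reading.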
SMILES,max response,Potency
O=c1[nH]cnc2[nH]ncc12,-1.56% (inactive),
COc1cc(CC(C)N)cc(OC)c1OC (stereo unspecified),4.71% (inactive),
C[C@]12CC[C@@H]3c4ccc(OC(=O)N(CCCl)CCCl)cc4CC[C@H]3[C@@H]1CC[C@@H]2O,-1.39% (inactive),
COc1cccc([C@@]2(O)CCCC[C@@H]2CN(C)C)c1,5.95% (inactive),
CCOC(=O)C1=C(COCCN)NC(C)=C(C(=O)OC)C1c1ccccc1Cl (stereo unspecified),-0.484% (inactive),20 µM (active)
CNC(C)(C)Cc1ccccc1,20.1% (inactive),
COc1cc(CCN)cc(OC)c1OC,17.2% (inactive),
NC(=O)CS(=O)C(c1ccccc1)c1ccccc1 (stereo unspecified),-2.53% (inactive),
Clc1ccc2c(c1)C(c1ccccc1)=NCc1nncn1-2,5.88% (inactive),
CN1C(=O)COc2c(C(=O)NC3CN4CCC3CC4)cc(Cl)cc21 (stereo unspecified),4.3% (inactive),
CN(C)CCc1c[nH]c2cccc(OP(=O)(O)O)c12,13% (inactive),
CC(=O)CC(c1ccccc1)c1c(O)c2ccccc2oc1=O (stereo unspecified),17.5% (inactive) and 36.1% (inactive),
O=C1Nc2ccc(Cl)cc2C(c2ccccc2Cl)=NC1O (stereo unspecified),16.1% (inactive),
COc1cccc(C(=O)CCN[C@@H](C)[C@H](O)c2ccccc2)c1,,31.6 µM (active)
CC(C)=CC1C(C(=O)OCN2C(=O)C3=C(CCCC3)C2=O)C1(C)C (stereo unspecified),1.71% (inactive),
C[C@]12CC[C@@H]3c4ccc(OC(=O)N(CCCl)CCCl)cc4CC[C@H]3[C@@H]1CC[C@@H]2OP(=O)(O)O,0.678% (inactive) and -5.22% (inactive),
CCN[C@@H](C)Cc1ccccc1,-4.1% (inactive),
CCN[C@@H](C)Cc1cccc(C(F)(F)F)c1,13.9% (inactive),
NC1=NC(=O)C(c2ccccc2)O1 (stereo unspecified),-7.8% (inactive),
CCOP(=S)(OCC)Oc1ccc2c(C)c(Cl)c(=O)oc2c1,-0.845% (inactive),
O=C1Nc2ccc(Cl)cc2C(c2ccccc2)=NC1O (stereo unspecified),6.98% (inactive) and -4.42% (inactive),
O=C(O)c1ccccc1S,58.9% (inactive),
CN1CCC[C@@H]1c1cccnc1,35% (inactive),

# Assay: qHTS profiling of the MIPE4 collection as inhibitors of Plasmodium falciparum (3D7) proliferation (AID 743344; call rule not given here;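 note: scaled between DMSO vehicle wells and 0.29 µM artemisinin as full inhibition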)
# Details: P. falciparum 3D7 in erythrocytes, SYBR Green DNA fluorescence, 72 h; at 28.5 µM (top of the series) unless noted
# How it was run: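 Parasite DNA was quantified by SYBR Green I fluorescence (ex 485, em 535 nm) after overnight lysis in saponin/Triton buffer at room temperature. Cultures at 0.3% parasitemia and 2.5% hematocrit were first exposed to compound for 72 h at 37 C; signals were normalised to artemisinin (0.29 uM) and vehicle wells.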
row,SMILES,"parasite growth, % of DMSO control"
1,CC[N+](CC)(CC)CCOc1cccc(OCC[N+](CC)(CC)CC)c1OCC[N+](CC)(CC)CC,86%
2,O=c1[nH]cnc2[nH]ncc12,105%
3,C[C@]12CCC(=O)C=C1CC[C@@H]1[C@H]3CC[C@](C)(O)[C@@]3(C)CC[C@@H]12,70.7% [at 57.5 µM]
4,CN1C(=O)COc2c(C(=O)NC3CN4CCC3CC4)cc(Cl)cc21 (stereo unspecified),98.1%
5,CCOC(=O)C1=C[C@@H](OC(CC)CC)[C@H](NC(C)=O)[C@@H](N)C1,91.3%
6,CC(=O)CC(c1ccccc1)c1c(O)c2ccccc2oc1=O (stereo unspecified),71.1%
7,COCCCOc1ccnc(CS(=O)c2nc3ccccc3[nH]2)c1C (stereo unspecified),78.8%
8,CC(C)OC(=O)OCOP(=O)(CO[C@H](C)Cn1cnc2c(N)ncnc21)OCOC(=O)OC(C)C,292%
9,C[C@]12CC[C@H]3[C@@H](CC[C@@]45O[C@H]4C(O)=C(C#N)C[C@]35C)[C@H]1CC[C@H]2O,70.4%
10,C[C@]12CC[C@@H]3c4ccc(OC(=O)N(CCCl)CCCl)cc4CC[C@H]3[C@@H]1CC[C@@H]2OP(=O)(O)O,86.9%
11,C[C@](O)(CS(=O)(=O)c1ccc(F)cc1)C(=O)Nc1ccc(C#N)c(C(F)(F)F)c1,22%
12,Nc1ccn(C[C@@H](CO)OCP(=O)(O)O)c(=O)n1,94% [at 9.64 µM]
